Shown is part of a subset that was picked to be rich in hits.
PDI inh = inhibitors of human PDI, primary screen, biochemical, turbidity, single point, plate reader. Protein disulfide-isomerase (Homo sapiens), P07237. AID 588391, 2011. inhibition, % at 10 µM. 350,000 tested, 0.052% active. PDI insulin aggregation turbidity, A650, 90 min;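 active means mean inhibition across replicates of 30% or more, whatever share of single replicates reach that level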
ALR inh = inhibitors of human ALR sulfhydryl oxidase, primary screen, biochemical, H2O2 detection, HRP-luminol luminescence, single point; FAD-linked sulfhydryl oxidase ALR (Homo sapiens), P55789; purified ALR, DTT oxidation; inhibition, % (concentration not given with the values); 290,000 tested, 3.8% active; AID 485317, 2010;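 active means mean replicate inhibition above about 79%, with every replicate also reaching it, limit read from the data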
Target sequence (P55789 whole entry, looked up): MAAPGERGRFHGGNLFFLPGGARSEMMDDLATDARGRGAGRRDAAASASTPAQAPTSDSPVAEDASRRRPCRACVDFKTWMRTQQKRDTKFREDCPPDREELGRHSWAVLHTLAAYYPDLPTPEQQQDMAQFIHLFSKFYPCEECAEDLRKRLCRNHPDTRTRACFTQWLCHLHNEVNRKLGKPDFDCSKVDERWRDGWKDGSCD
ARNT TACC3 PPI = disruptors of ARNT/TACC3 protein interaction, primary screen, biochemical, AlphaScreen, single concentration; Transforming acidic coiled-coil-containing protein 3 (Homo sapiens), Q9Y6A5; AlphaScreen His-ARNT PAS-B/GST-TACC3 binding, luminescence; TACC3 fragment carries E629A point mutation; inhibition, % at 9.99 µM; 390,000 tested, 0.66% active; AID 623870, 2012;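 active means mean inhibition of replicates at least 50% and at least half of replicates each reaching 50%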;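 further: 0% = complete ARNT plus TACC3 wells and 100% = ARNT alone without TACC3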
ERp5 block = inhibitors of ERp5-driven insulin aggregation, primary screen, biochemical, turbidity, absorbance 650 nm, single point | Protein disulfide-isomerase A6 (Homo sapiens), Q15084 | 90 min | inhibition, % at 9.99 µM | 350,000 tested, 0.05% active;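 active means mean replicate inhibition above about 25%, with every replicate also reaching it, limit read from the data, passing the limit was not always enough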
CendR NRP1 mod = modulators of CendR peptide binding to NRP-1, primary screen, biochemical, fluorescence polarization, uHTS | FAM-RPARPAR peptide binding to NRP-1 | inhibition, % at 25 µM | 360,000 tested, 0.85% active | AID 602438, 2012;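 active means inhibition or corrected inhibition above about 18%, plus a signal ratio from 0.5 to 1.5, limit read from the data, passing the limit was not always enough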
PglD DTNB = C. jejuni PglD acetyltransferase inhibitors, primary screen, biochemical, DTNB colorimetric, single point | purified PglD enzyme, DTNB colorimetric CoA detection | UDP-N-acetylbacillosamine N-acetyltransferase PglD (Campylobacter jejuni) | 360,000 tested, 0.098% active | inhibition, % at 12.5 µM; in the data active means inhibition above about 16%, passing the limit was not always enough
* = called active by the depositor.

Screening Cc1cc(O)c(NC(=O)c2ccc(Br)o2)cc1C returned PDI inh -19, ALR inh 2, ARNT TACC3 PPI 4, CendR NRP1 mod -3 and PglD DTNB 0.
Screening Cc1ccccc1-c1nc(CS(=O)(=O)CC(=O)NCCCN2CCCC2=O)c(C)o1 returned ALR inh 7, ARNT TACC3 PPI 2, ERp5 block 7, CendR NRP1 mod -3 and PglD DTNB 1.
CC(=O)Nc1ccc(NC(=O)C2CC(=O)N=C(N)S2)cc1 (stereo unspecified) was read as PDI inh 13, ALR inh -3, CendR NRP1 mod 32* and PglD DTNB 0.
Screening O=C(Nc1ccccc1C(=O)O)c1cccc(N2C(=O)c3ccccc3C2=O)c1 returned PDI inh -1, ALR inh 10, ARNT TACC3 PPI -1, ERp5 block 1, CendR NRP1 mod 11 and PglD DTNB 6.
COCCn1cnnc1SCC(=O)Nc1ccc(N2CCCCC2)cc1 was read as PDI inh -1, ALR inh 95*, ARNT TACC3 PPI -4, ERp5 block 0, CendR NRP1 mod -11 and PglD DTNB -2.
Screening Cc1cc2n(n1)C(c1ccccc1)Nc1ccccc1-2 (stereo unspecified) returned PDI inh -6, ALR inh 91*, ARNT TACC3 PPI 1, ERp5 block 0, CendR NRP1 mod 13 and PglD DTNB -2.
For c1ccc(N2CCN(c3ncccn3)CC2)cc1 the results were PDI inh 9, ALR inh 98*, CendR NRP1 mod 2 and PglD DTNB 6.
For O=[N+]([O-])c1ccccc1CNc1ccc(F)c(Cl)c1 the results were PDI inh 7, ARNT TACC3 PPI -4, ERp5 block 9, CendR NRP1 mod 15 and PglD DTNB -11.
For Cc1ccc(CC(=O)O/N=C(\N)c2cccc([N+](=O)[O-])c2)cc1 the results were PDI inh 9, ALR inh -3, ARNT TACC3 PPI 0, ERp5 block 5 and CendR NRP1 mod -4.
Screening COc1cccc(CNc2ccc3c(c2)nc(C)n3C)c1OC returned PDI inh 1, ALR inh 99*, ARNT TACC3 PPI 0, ERp5 block -1, CendR NRP1 mod 6 and PglD DTNB -5.
For COc1ccc(-n2c(SCC(=O)Nc3ccc(C)cc3)nc(O)c(Cc3ccccc3)c2=O)cc1 the results were PDI inh -6, ALR inh 98*, ARNT TACC3 PPI -3, ERp5 block 0, CendR NRP1 mod -13 and PglD DTNB 3.
For CN(C)c1ccc(/C=N/NC(=O)CCCCCNC(=O)c2ccccc2)cc1 the results were PDI inh -5, ARNT TACC3 PPI 4, ERp5 block 7 and CendR NRP1 mod -10.
C[C@@H]1CCCCO[C@H](CN(C)S(=O)(=O)c2ccc(Cl)cc2)[C@H](C)CN([C@H](C)CO)C(=O)c2cc(NC(=O)C3CCCCC3)ccc2O1 was read as ARNT TACC3 PPI -5, ERp5 block -1 and PglD DTNB 0.
Screening Cc1noc(C)c1NC(=O)N(C)C[C@@H]1Oc2ccc(NC(=O)NC(C)C)cc2C(=O)N([C@@H](C)CO)C[C@@H]1C returned ARNT TACC3 PPI -6, ERp5 block 6 and PglD DTNB 3.
`Cc1ccc(NC2CCCN(C(=O)c3ccccc3N3CCOCC3)C2)cc1C` (stereo unspecified) gave PDI inh 1, ALR inh 99*, ARNT TACC3 PPI 0, ERp5 block 1, CendR NRP1 mod 4 and PglD DTNB -4.

Assay outcomes as filed in PubChem.
